# Experiments:
# [1] = test system: Vero E6 infected with SARS-CoV-2; assay: morphology score (similarity to uninfected cells); higher = more like uninfected cells; conditions: 24 h
# [2] = test system: Vero E6 infected with SARS-CoV-2; assay: SARS-CoV-2 infection rate relative to infected DMSO; higher = more infection, active = 60 or less; conditions: 24 h
SMILES,morphology score [1],SARS-CoV-2 infection rate [2]
N[C@@H]1CCN(c2cccnc2)C1 (10 µM),0.0226,102% (inactive)
O=S(=O)(O)CCSSCCS(=O)(=O)O [dimesna] (10 µM),0.144,104% (inactive)
Cn1ccc2cc3c(cc21)CCN3C(=O)Nc1cccnc1 (10 µM),0.204,99% (inactive)
CCCCCCCCCCCCCCCCOc1nc2ccc(C)cc2c(=O)o1 [cetilistat] (10 µM),-0.00505,104% (inactive)
Cc1cc(Oc2ccc3nc(COc4ccc(CC5SC(=O)NC5=O)cc4)n(C)c3c2)cc(C)c1N (stereo not given) [efatutazone] (10 µM),0.36,93.5% (inactive)
CN1C(C(=O)Nc2ccccn2)=C(O)c2sc(Cl)cc2S1(=O)=O [lornoxicam] (10 µM),0.00915,97% (inactive)
NCCCS(=O)(=O)O [tramiprosate] (10 µM),0.072,104% (inactive)
COc1cc(NS(C)(=O)=O)ccc1Nc1c2ccccc2nc2ccccc12 [amsacrine] (10 µM),-0.0803,108% (inactive)
CCSc1ccc2c(c1)N(CCCN1CCN(C)CC1)c1ccccc1S2 [thiethylperazine] (10 µM),0.722,29.5% (active)
Cc1[nH]c(=O)c(C#N)cc1-c1ccncc1 [milrinone] (10 µM),0.236,93.5% (inactive)
NNCCc1ccccc1 [phenelzine] (10 µM),0.113,102% (inactive)
COc1ccc2cc1Oc1ccc(cc1)C[C@H]1c3c(cc4c(c3Oc3cc5c(cc3OC)CCN(C)[C@@H]5C2)OCO4)CCN1C [cepharanthine] (10 µM),0.461,77.5% (inactive)
COc1ccc(C(=O)Nc2sc3c(c2C(N)=O)CCCC3)cc1OC (10 µM),-0.0466,96.5% (inactive)
COc1ccc2cc(-c3nc(-c4ccc([S+](C)[O-])cc4)[nH]c3-c3ccncc3)ccc2c1 (stereo not given) [tie2-kinase-inhibitor] (10 µM),0.619,72.5% (inactive)
CCc1ccc(CCOc2ccc(CC3SC(=O)NC3=O)cc2)nc1 (stereo not given) [pioglitazone] (10 µM),0.077,110% (inactive)
C=C[C@H]1CN2CC[C@H]1C[C@H]2[C@H](O)c1ccnc2ccccc12 [cinchonidine] (10 µM),-0.111,112% (inactive)
C=CCN1CC[C@]23CCCC[C@H]2[C@H]1Cc1ccc(O)cc13 [levallorphan] (10 µM),-0.0532,114% (inactive)
O=c1cc(N2CCOCC2)oc2c1ccc1ccccc12 (10 µM),0.258,110% (inactive)
CC(=O)[O-].CC(=O)[O-].N.NC1CCCCC1.[Cl-].[Cl-].[Pt+4] [satraplatin] (0.833333 µM),0.00101,104% (inactive)
Clc1ccc(N2CCN(Cc3c[nH]c4ncccc34)CC2)cc1 (10 µM),-0.0196,108% (inactive)

SMILES,morphology score [1],SARS-CoV-2 infection rate [2]
CN(C)CCOC(c1ccccc1)c1ccccc1.Cn1c(=O)c2[nH]c(Cl)nc2n(C)c1=O [dimenhydrinate] (10 µM),-0.0688,110% (inactive)
CC(=O)N[C@H](Cc1ccc2ccccc2c1)C(=O)N[C@H](Cc1ccc(Cl)cc1)C(=O)N[C@H](Cc1cccnc1)C(=O)N[C@@H](CO)C(=O)N[C@@H](Cc1ccc(O)cc1)C(=O)N[C@H](CCCNC(N)=O)C(=O)N[C@@H](CC(C)C)C(=O)N[C@@H](CCCNC(=N)N)C(=O)N1CCC[C@H]1C(=O)N[C@H](C)C(N)=O [cetrorelix] (10 µM),0.394,79.5% (inactive)
C[C@H](Oc1cc(-c2cnn(C3CCNCC3)c2)cnc1N)c1c(Cl)ccc(F)c1Cl [crizotinib-(S)] (0.833333 µM),0.602,99% (inactive)
Oc1ccc([C@H]2COc3cc(O)ccc3C2)cc1 [equol] (10 µM),-0.116,114% (inactive)
C[C@@H]1O[C@@H](O[C@H]2[C@H](Oc3cc(O)c4c(c3)O[C@H](c3ccc(O)cc3)CC4=O)O[C@H](CO)[C@@H](O)[C@@H]2O)[C@H](O)[C@H](O)[C@H]1O [Naringin (Naringoside)] (10 µM),0.254,106% (inactive)
CCCC(=O)O [sodium-butyrate] (10 µM),0.0558,110% (inactive)
COC(=O)N[C@@H](C)CNc1nccc(-c2cn(C(C)C)nc2-c2cc(Cl)cc(NS(C)(=O)=O)c2F)n1 [Encorafenib (LGX818)] (0.833333 µM),0.0501,95% (inactive)
Cc1ccc2c(c1)C1(CCN(CCc3nc(-c4ccccc4)oc3C)CC1)OC(=O)N2 (0.833333 µM),0.0199,104% (inactive)
C[C@@](Cc1ccc(O)c(O)c1)(NN)C(=O)O [carbidopa] (10 µM),-0.0523,100% (inactive)
CC(C)c1noc(N2CCC(COc3ccc(-c4ccc(S(C)(=O)=O)cc4)nc3)CC2)n1 (10 µM),-0.0966,116% (inactive)
CN1CCN(C(=O)C2C(C(=O)O)[C@H]3CC[C@@H]2O3)CC1 (stereo not given in full) (10 µM),0.0648,110% (inactive)
Fc1ccc(-c2c3cccc(C(F)(F)F)c3nn2Cc2ccc(F)cc2Cl)cc1 (10 µM),0.289,95.5% (inactive)
CNC(=O)O[C@H]1COc2ccc(N3CCN(C4COC4)CC3)cc2[C@@H]1NC(=O)c1ccc(F)cc1 (10 µM),0.123,95.5% (inactive)
C/C(=C\c1csc(C)n1)[C@@H]1C[C@@H]2O[C@]2(C)CCC[C@H](C)[C@H](O)[C@@H](C)C(=O)C(C)(C)[C@@H](O)CC(=O)N1 [ixabepilone] (10 µM),-0.0812,108% (inactive)
CN(C)CCCN1c2ccccc2Sc2ccccc21 [promazine] (10 µM),0.41,91.5% (inactive)
NC(=O)N1c2ccccc2C=Cc2ccccc21 [carbamazepine] (10 µM),-0.0216,108% (inactive)
C[C@]12CC/C(=N\OCCN)C[C@@H]1C(=O)C[C@@H]1[C@@H]2CC[C@]2(C)C(=O)CC[C@@H]12 [istaroxime] (0.833333 µM),0.151,102% (inactive)
Cc1[nH]c2ccc(F)cc2c1-c1nc2c3cccnc3c3ncccc3c2[nH]1 (10 µM),0.21,102% (inactive)
O=C(O)Cn1c(C(=O)Nc2nc(-c3ccccc3Cl)cs2)cc2ccccc21 (10 µM),0.162,93% (inactive)
O[C@@H](CN1CCNCC1)Cn1c2ccc(Br)cc2c2cc(Br)ccc21 [BAX-channel-blocker] (0.833333 µM),0.121,104% (inactive)

SMILES,morphology score [1],SARS-CoV-2 infection rate [2]
COc1ccc2[nH]c([S+]([O-])Cc3ncc(C)c(OC)c3C)nc2c1 (stereo not given) [omeprazole] (10 µM),0.0924,104% (inactive)
O=C1c2cccc3c2[C@H](CCC3)CN1[C@@H]1CN2CCC1CC2 [palonosetron] (10 µM),0.324,91.5% (inactive)
Cc1noc(C)c1-c1cc(O)cc([C@@H](O)c2ccccc2)c1 (10 µM),0.154,104% (inactive)
O=C1c2c(O)ccc(O)c2C(=O)c2c(NCCNCCO)ccc(NCCNCCO)c21 [mitoxantrone] (0.833333 µM),-0.00869,108% (inactive)
CC(C)N(CCCNC(=O)Nc1ccc(C(C)(C)C)cc1)C[C@H]1O[C@@H](n2ccc3c(N)ncnc32)[C@H](O)[C@@H]1O (10 µM),-0.157,108% (inactive)
CC(=O)c1cc([N+](=O)[O-])c(Sc2ccc(F)cc2F)s1 (10 µM),0.534,38.5% (active)
COc1ccc(C(=O)Nc2c(Cl)cncc2Cl)cc1OC1CCCC1 [piclamilast] (10 µM),0.363,107% (inactive)
Cc1c(C)c(NCC(=O)N(C)C2CCN(Cc3ccc(C(N)=O)cc3)CC2)c(C)c(C)c1N (10 µM),0.211,91% (inactive)
C=CC(=O)N1CCC(Oc2cc3c(Nc4ccc(Cl)c(Cl)c4F)ncnc3cc2OC)CC1 [poziotinib] (10 µM),-0.0962,108% (inactive)
CCc1nc(N)nc(N)c1-c1ccc(Cl)cc1 [pyrimethamine] (0.833333 µM),-0.0159,115% (inactive)
CCOc1cc(C(C)(C)C)ccc1C1=N[C@@](C)(c2ccc(Cl)cc2)[C@@](C)(c2ccc(Cl)cc2)N1C(=O)N1CCN(CCCS(C)(=O)=O)CC1 (10 µM),-0.0507,104% (inactive)
Cc1c(O)c(=O)ccn1C [deferiprone] (10 µM),-0.123,98% (inactive)
COc1cc2c(cc1Cc1cccc(Cl)c1F)c(=O)c(C(=O)O)cn2[C@H](CO)C(C)C [elvitegravir] (10 µM),0.0588,107% (inactive)
CCn1cc(C(=O)O)c(=O)c2cc(F)c(N3CCNCC3)cc21 [norfloxacin] (10 µM),0.204,86% (inactive)
c1cc(-c2sc(-c3ccncc3)c(-c3ccncc3)c2-c2ccncc2)ccn1 (10 µM),0.0438,93% (inactive)
C[C@H](Nc1ncnc2[nH]cnc12)c1cc2ccc(F)cc2nc1-c1ccccn1 (10 µM),0.0578,114% (inactive)
CC[C@@H]1C(=O)OC[C@@H]1Cc1cncn1C [pilocarpine] (10 µM),-0.105,110% (inactive)
CN(C)c1ccc(-c2nc3c(N4CCN(CC(=O)Nc5nccs5)CC4)c(Cl)cnc3[nH]2)cc1 (10 µM),0.47,74.5% (inactive)
C/C=C(/C(=C/C)c1ccc(O)cc1)c1ccc(O)cc1 [dienestrol] (10 µM),-0.0419,96% (inactive)
CC(C)C[C@@H](C=O)NC(=O)[C@H](CC(C)C)NC(=O)[C@H](CC(C)C)NC(=O)OCc1ccccc1 (10 µM),0.514,66% (inactive)
